The record followed here is PubChem BioAssay (EPA / NIEHS).

Calls of active or inactive are those of the source. How the source made its calls: active means hit-call score of the fitted dose curve at least 0.9, where 1 is the maximum; inactive means score below 0.9.

Paired box protein Pax-6 (Homo sapiens), sequence (P26367 whole entry, looked up): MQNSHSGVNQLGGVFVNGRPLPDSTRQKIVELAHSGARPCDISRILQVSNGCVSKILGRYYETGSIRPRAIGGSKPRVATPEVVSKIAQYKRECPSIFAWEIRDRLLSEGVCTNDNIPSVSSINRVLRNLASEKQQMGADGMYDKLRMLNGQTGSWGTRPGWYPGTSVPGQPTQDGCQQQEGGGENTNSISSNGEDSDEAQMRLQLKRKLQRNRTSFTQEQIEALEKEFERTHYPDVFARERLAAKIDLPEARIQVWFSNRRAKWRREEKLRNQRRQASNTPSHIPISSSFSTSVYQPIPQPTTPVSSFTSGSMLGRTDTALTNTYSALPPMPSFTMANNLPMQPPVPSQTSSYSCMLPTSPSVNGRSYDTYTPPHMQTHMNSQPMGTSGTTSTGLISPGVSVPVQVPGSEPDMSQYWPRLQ

Test system in the first assay: not listed separately
Nature of the assay: ATG_PBREM_CIS: Attagene CIS-FACTORIAL HepG2 Assay for human Phenobarbital-responsive Enhancer Module (PBREM) (AID 2282955). As to conditions: HepG2 PBREM cis-reporter, Attagene multiplexed transcription; actives raise or lower the signal. Summed up: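 HepG2 cells transiently transfected with multiple cis-regulated reporter units measure endogenous transcription factor activity; 24 h compound exposure. Reporter mRNA quantified by RT-PCR, fluorescent labelling, HpaI digestion and capillary electrophoresis; bidirectional fit versus DMSO.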
As for `C=CCCCCCCCCCCCC`, the result was inactive.
Take `COC(=O)CCCC(=O)OC`: the result was inactive.
On the same count and under the same terms, in the case of `CC(=O)OC1CC(C)OC(C)O1` (configuration not stated) it was “inactive”; in that of `CCc1nc(N)nc(N)c1-c1ccc(Cl)cc1`, “inactive”.
Turning to `Cc1ccc(C(C)(C)C)c(O)c1`, the AC50 is 150 µM (active).
In the case of `CN(C)CCCN1c2ccccc2Sc2ccc(Cl)cc21`, the result was inactive.
For the compound `CC1=C(C)S(=O)(=O)CCS1(=O)=O`, the result was inactive.
Still for that read-out and setting: the same measure for `Cc1c(C)c2c(c(C)c1O)CCC(C)(COc1ccc(CC3SC(=O)NC3=O)cc1)O2` (configuration not stated): “inactive”.
Take `CS(=O)(=O)c1ccc([C@@H](C[C@H]2CCC(=O)C2)C(=O)Nc2cnccn2)cc1Cl`: the outcome was inactive.
The same measure, in the same setting: in the case of `NCCOCCOCCN` it was “inactive”; in that of `Oc1ccc(O)cc1`, “inactive”.
Consider `O=C(O)c1cccnc1`, for which the outcome was inactive.
Still for that read-out and setting: in the case of `CCCCC(CC)COP(=O)(OCC(CC)CCCC)OCC(CC)CCCC` (configuration not stated) it was “inactive”; in that of `O=C1O[C@H]([C@H](O)CO)C(O)=C1O`, “inactive”.
Same read-out and setting: in the case of `Cc1cc(Cc2ccc(N)c(C)c2)ccc1N` it was “inactive”.
Still for that read-out and setting: in the case of `O=C(O)c1[nH]n(-c2ccc(S(=O)(=O)O)cc2)c(=O)c1N=Nc1ccc(S(=O)(=O)O)cc1` it was “inactive”; in that of `C#CC(O)C(CC)CCCC` (configuration not stated), “inactive”.
Turning to `CC(C)(C)c1ccccc1`, the outcome was inactive.

In the next assay the target is Paired box protein Pax-6 (Homo sapiens) (UniProt P26367). Nature of the assay: ATG_Pax6_CIS: Attagene CIS-FACTORIAL HepG2 Assay for human Paired Box 6 (PAX6) (AID 2282956). The following applies: HepG2 CIS-FACTORIAL PAX6 reporter transcription, RNA readout; actives raise or lower the signal. Summed up:
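Transient MRTU transfection of HepG2 → compound exposure 24 h → TriZol RNA, oligo(dT) RT → PCR, 6-FAM primer extension, HpaI cut → capillary electrophoresis; activity fitted both directions against DMSO.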
`C=CCCCCCCCCCCCC`: the call was inactive.
On to `COC(=O)CCCC(=O)OC`, for which the result was inactive.
The same measure, in the same setting: the same measure for `CC(C)c1cccc(C(C)C)c1`: “inactive”; for `CC(=O)OC1CC(C)OC(C)O1` (configuration not stated): “inactive”.
Turning to `CC(C)NCC(O)c1ccc(O)c(O)c1` (configuration not stated), the result was inactive.
On the same count and under the same terms, in the case of `CC(=O)O` it was “inactive”.
For the compound `CCOCCOCCO`, the compound was classed as inactive.
On to `CCc1nc(N)nc(N)c1-c1ccc(Cl)cc1`, for which the AC50 is 46 µM (active).
`Cc1ccc(C(C)(C)C)c(O)c1`: the AC50 is 152 µM (active).
Consider `CN(C)CCCN1c2ccccc2Sc2ccc(Cl)cc21`, for which the AC50 is 15.9 µM (active).
For `O=Cc1ccccc1C=O`, the result was inactive.
Same read-out and setting: in the case of `CC1=C(C)S(=O)(=O)CCS1(=O)=O` it was “inactive”.
On to `C=CCc1ccc(OC)c(OC)c1`, for which the compound was classed as inactive.
The same measure, in the same setting: in the case of `Cc1c(C)c2c(c(C)c1O)CCC(C)(COc1ccc(CC3SC(=O)NC3=O)cc1)O2` (configuration not stated) it was “inactive”; in that of `Cc1ccc(-c2cc(C(F)(F)F)nn2-c2ccc(S(N)(=O)=O)cc2)cc1`, “inactive”; in that of `CCCCCCC(CCCCCCCCCCC(=O)OCC(COC(C)=O)OC(C)=O)OC(C)=O` (configuration not stated), “inactive”.
In the case of `CS(=O)(=O)c1ccc([C@@H](C[C@H]2CCC(=O)C2)C(=O)Nc2cnccn2)cc1Cl`, the compound was classed as inactive.
As to `CC(=O)[C@@]1(O)CC[C@H]2[C@@H]3CCC4=CC(=O)CC[C@]4(C)[C@H]3CC[C@@]21C`, the call was inactive.
On the same count and under the same terms, in the case of `NCCOCCOCCN` it was “inactive”; in that of `Oc1ccc(O)cc1`, “inactive”; in that of `CN(C)CCCN(C)CCCN(C)C`, “inactive”.
Still for that read-out and setting: in the case of `O=C(O)c1cccnc1` it was “inactive”; in that of `CCCCC(CC)COP(=O)(OCC(CC)CCCC)OCC(CC)CCCC` (configuration not stated), “inactive”.
Same read-out and setting: the same measure for `O=C1O[C@H]([C@H](O)CO)C(O)=C1O`: “inactive”.
With `Cc1cc(Cc2ccc(N)c(C)c2)ccc1N`, the compound was called inactive.
With `NC(=Nc1ccccc1)Nc1ccccc1`, the AC50 is 34.6 µM (active).
On to `O=C(O)c1[nH]n(-c2ccc(S(=O)(=O)O)cc2)c(=O)c1N=Nc1ccc(S(=O)(=O)O)cc1`, for which the outcome was inactive.
Consider `C#CC(O)C(CC)CCCC` (configuration not stated), for which the outcome was inactive.
Regarding `CC(C)(C)c1ccccc1`, the compound was called inactive.
